Tg IFNy HTS: blocks Toxoplasma gondii growth in the presence of IFN-gamma; Toxoplasma gondii growth in IFN-gamma-treated host cells; stronger effect = lower value; activity change, negative = inhibition, % (no concentration beside the values); 3.8% of 69,000 active; AID 1259416; in the data active = activity change below about -70%, passing the limit was not always enough;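 also: host cells are HeLa cells infected with Toxoplasma gondii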
* marks the source's active call; other numbers are inactive results; i = inactive; ! = repeats disagree. This excerpt belongs to a sample that is enriched for hits.

SMILES	Tg IFNy HTS
CCCCCCCCCCCCCCCCn1cc[n+](Cc2ccccc2)c1C	-79.0*
CC(C)c1ccc(NC(=O)Cn2ncc3c(N4CCN(c5ccccn5)CC4)ncnc32)cc1	-43.3
CC(C)Nc1ncnc2c1CCN(C(=O)c1ccnnc1)CC2	2.1
COc1cccc(-c2nc3c(s2)CN(S(=O)(=O)c2ccc(Cl)cc2)CC3)c1	-57.5
CCn1c2c(ccc1=O)CC(N)CC2 (centres undefined)	-15.6
CN(C)CCOc1ccccc1C(=O)N1CCC(Oc2ccccc2F)CC1	-3.3
Cc1noc(C)c1C(=O)Oc1ccccc1	-14.1
CCOc1ccc(C(=O)NCCc2csc(-c3ccc(F)cc3)n2)cc1OCC	60.4
CC(C)CNC(=O)c1nc(-c2ccc(Cl)cc2)n2c1CCCCC2	-100.4*
COc1cccc(CC(=O)N2CCC3(CC2)Nc2ccc(Cl)cc2-n2cccc23)c1	29.4
CCn1ncc2c1C(COC)CN(Cc1ccc(C)o1)C2 (centres undefined)	6.9
NC(=O)C1(N2CCCCC2)CCN(c2ncc(NC(=O)c3cccs3)cc2C(=O)O)CC1	0.5
CC(C)CCN1C(=O)N(C(C)C)C(=O)C12CCN(Cc1ccc(CN3CCCCC3)s1)CC2	-3.4
O=C(O)c1ccccc1C1CCN(C(=O)CCc2cccnc2)C1 (centres undefined)	-4.5
COc1ccc2nc(C)c(C(=O)Nc3nnc(CCc4ccccc4)s3)cc2c1	-7.2
CN(CCNC(=O)Cn1c(=O)oc2ccc(Cl)cc21)c1ccccc1	-2.9
CCn1c(=O)c(C(=O)Nc2ccc(F)cc2)c(O)c2ccccc21	46.5
Cc1nc(N)nc(C)c1CCC(=O)Nc1ccc2c(c1)CN(Cc1ccccc1)C2	-1.3
CC(=O)c1ccc2c(c1)N(CCCN1CCC(CCO)CC1)c1ccccc1S2	-34.4
CCc1ccccc1NC(=O)N1CCn2cnc(COCC3CC3)c2C1	-9.3
COc1ccc(N2CCCC3(C2)CN(c2nncs2)CCO3)cc1 (centres undefined)	0.0
COc1cccc(CN(C(=O)c2ccc(C)cc2)C2(C(=O)NCc3ccccc3)CCN(C(C)=O)CC2)c1OC	-93.4*
COc1cccc(-c2nc3c(s2)CN(S(=O)(=O)c2ccc(OC)c(OC)c2)CC3)c1	-20.1
Cn1cnnc1Sc1nc2c(c(=O)n(C)c(=O)n2C)n1C	-1.2
CC(=O)N1CCC2(CC1)CC(OCc1cccnc1)CO2 (centres undefined)	-2.6
SMILES	Tg IFNy HTS
COc1cc2ncnc(Nc3ccc(F)c(Cl)c3)c2cc1NC(=O)/C=C/CN1CCCCC1	-81.9*
O=C(O)c1cc(-n2cnnc2)ccc1Cl	-20.1
CC1CCN(c2ncnc3c2cnn3CC(=O)NCc2ccccc2Cl)CC1	-94.8*
C1=CC2CC1CC2CNCC1CCCO1 (centres undefined)	-13.0
CC1CCCN(C(=O)CSc2nnc3n(CC(=O)N4CCCC4)c4ccccc4n23)C1 (centres undefined)	19.3
COc1ncccc1-c1cc(=O)[nH]c(NCC(C)(C)CN(C)C)n1	-13.9
CCc1ccccc1S(=O)(=O)N1CCc2nc(-c3cccc(OC)c3)sc2C1	-91.1*
COCCN1C(=O)CCc2cc(NC(=O)c3ccc(Cl)s3)ccc21	-78.1*
O=C(NCc1cnc2n1CCN(C(=O)c1ccccn1)C2)C1CC1	100.4
COc1ccc2c(c1)CC(NCCOc1ccccc1F)CC2 (centres undefined)	20.7
CN(C)CC(=O)N1CCCn2cnc(CNc3ncccn3)c2C1	13.5
CC1=C(CCN2CCC3(CC2)C(=O)N(C)C(=O)N3Cc2ccccc2)C(C)(C)CCC1	-30.8
Cc1nc2cc(C(=O)NCCOC(C)C)ccc2n1C	240.3
CCOC(=O)c1cnc2c(-c3ccccc3)c(C(F)(F)F)sc2c1N1CCOCC1	-93.4*
COc1ccc(CCN(C)CCCC(C#N)(c2cc(OC)c(OC)c(OC)c2)C(C)C)cc1OC (centres undefined)	-47.3
COc1ccc(Cl)cc1NC(=O)Cn1ncc2c(N3CCN(c4ccccc4)CC3)ncnc21	-82.0*
COc1ccc(C(=O)N(Cc2cccc(F)c2)C2(C(=O)NCc3ccccc3)CCN(C(C)=O)CC2)cc1	-53.4
Cc1nc(N2CCCC2)nc2c1CCN(c1ncc(F)cn1)CC2	-85.8*
COc1cc(C(F)(F)F)cc(C(F)(F)F)c1C(N)=O	-50.5
Cc1ccc(-c2nc(C(=O)N3CCC(C)CC3)c3n2CCCCC3)cc1	-32.0
Cc1ccc(N2CCCc3sc(C(=O)Nc4cccc(F)c4)nc32)nn1	7.9
O=C(c1cnccn1)N1CCC(c2nc3ccc(-c4ccccc4)cn3n2)CC1	-4.8
Cc1ccc2c(CN3CCN(Cc4nc(-c5ccc(Cl)cc5)oc4C)CC3)cc(=O)oc2c1	-37.1
CCC(=O)N1CCC(C)(C(=O)NCc2cc(OC)cc(OC)c2)CC1	19.9
O=C(NC(c1ccccc1)c1ccccc1)c1ccc2c(c1)OCCO2	-10.4
SMILES	Tg IFNy HTS
CS(=O)(=O)NC[C@@H]1CCC[C@]2(CCN(CC3CCOCC3)C2)O1	68.1
Cc1cc(C)c(S(=O)(=O)N2CCc3nc(-c4ccccc4)sc3C2)c(C)c1	-5.6
CC1CCCCN1S(=O)(=O)c1ccc(NC(=O)c2cnccn2)cc1 (centres undefined)	58.2
O=C([C@@H]1CCO[C@@H]2CCN(Cc3ccccc3)C[C@H]21)N1CCCO1	-0.5
FC(F)(F)C1CN(c2nc(-c3ccccc3)no2)CCO1 (centres undefined)	21.0
COc1ccc(C(=O)NCCNc2nc(-c3ccncc3)cc3ncccc23)cc1OC	14.6
CC(=O)Nc1cc(C)c(S(=O)(=O)NCc2ccc3[nH]c(C)c(C)c3c2)cc1C	38.6
COc1ccc(CNc2nc(SCc3ccc(Cl)cc3)nc3ccccc23)cc1	-61.2
Cc1ccc(NC(=O)c2c(O)c3cccnc3n(-c3ccc(F)cc3)c2=O)cc1F	88.9
COc1ccccc1N1CCN(Cc2nc(-c3ccc(Br)cc3)cs2)CC1	-71.9*
CC(c1nnc(SCC(=O)O)n1-c1cccnc1)n1cccn1 (centres undefined)	5.9
CN(C)C(=O)Nc1cccc(-c2ccc(N(C)C)cc2)c1	31.7
O=C(CN1CCC(n2nnc3cc(C(F)(F)F)ccc32)CC1)N1CCc2ccccc21	-81.4*
COc1cc(C(=O)c2ccccc2C#N)cc(OC)c1OC	-63.7
Cc1cc(C)c(NC(=O)Cn2c(=O)cc(-c3nc(C4CC4)no3)c3ccccc32)c(C)c1	-26.6
CC(NC(=O)c1c(O)c2cccnc2n(-c2cccc(F)c2)c1=O)c1ccccc1 (centres undefined)	-108.6*
C[C@@H](NCCc1ccc(O)cc1)[C@@H](O)c1ccc(O)cc1	-60.7
Cc1cnc(C)c(-c2cc(N)nc3[nH]ccc23)n1	195.9
O=C(CCSc1ccc2c(c1)OCCO2)N1CCCn2cncc2C1	5.6
Cc1ccccc1C1(O)CCN(Cc2nc(-c3ccco3)no2)C1 (centres undefined)	-9.2
CCCN1C(=O)CCc2cc(NC(=O)c3sccc3C)ccc21	53.9
CSc1nsc(NC(=O)OCc2ccc(Cl)cc2)n1	12.3
CN(Cc1cccnc1)C1CCN(C(=O)c2ccccn2)C(C(=O)O)C1 (centres undefined)	-74.0*
Cc1ccc2c(c1C)-n1cccc1C1(CCN(C(=O)CC3CCCC3)CC1)N2	-87.6*

Screening results deposited in PubChem by Broad Institute.
